Data: PubChem BioAssay (NCI)
The panel holds about 79,000 compounds, 15% with a hit somewhere; the sample as a whole holds those more often. A number with no mark means an inactive call. Activity calls are given as the source filed them. Rule as the data show it: active = growth inhibition above about 70%; inactive = the rest.

Assay: NCI Yeast Anticancer Drug Screen. Data for the mlh1 rad18 strain (AID 175)
Settings: S. cerevisiae mlh1 rad18 strain growth inhibition, active compounds read high
Protocol: Growth inhibition of yeast strains with defined genetic alterations is measured as a screen for potential anti-cancer activity. Selected strains with alterations in DNA damage repair or cell cycle control were exposed to compounds and growth inhibition was measured relative to vehicle treated controls. The strain used in this assay is mlh1 rad18

[1] = at 5.0 µM (retest, dose inferred, filed as 0.5)
[2] = at 50.0 µM (retest, dose inferred, filed as 5.0)

SMILES	growth inhibition [1]	growth inhibition [2]	growth inhibition (at 50.0 µM)
Oc1ccc(N=Nc2cc(Cl)ccc2Cl)cc1	94% (active)	96% (active)	97.7% (active)
CC(=O)OCC1OC(c2cccc3c2c2ccccc2n3S(=O)(=O)c2ccccc2)C(O)C1O (configuration not stated)	1%	98% (active)	37.9%
CCCCCCCCCCCC[n+]1ccc(C#N)cc1	16%	92% (active)	99.5% (active)
COc1cc2c3c(c4ccc(OC)c(OC)c4c2cc1OC)CN1CCC[C@@H]1C3	-29%	93% (active)	88.5% (active)
O=C1C=C(c2ccccc2)S(=O)(=O)c2c(O)cccc21	94% (active)	100% (active)	99.7% (active)
Cc1ccc(C2=CC(=O)/C(=C\C(=O)c3ccc(Cl)cc3)O2)cc1	37%	37%	58%
O=c1c2cccc3cccc(c4oc5c6cccc7cccc(c(=O)c5c14)c76)c32	17%	97% (active)	98.9% (active)
CCCN1CN(C(C(=O)N[C@@H]2C(=O)N3C(C(=O)O)=C(C)CSC23)c2ccccc2)CSC1=S (some centres not stated)	-13%	-12%	1.5%
NC1OC(COC(=O)c2ccccc2)C(O)C(OC(=O)c2ccccc2)C1OC(=O)c1ccccc1 (configuration not stated)	4%	97% (active)	95.8% (active)
COC(=O)c1cc[nH]c(=O)c1	-138%	-122%	60.8%
Cc1c(N=Nc2ccc(Cl)cc2)c(-c2ccccc2)n(C2OC(CO)C(O)C(O)C2O)c(=S)c1C#N (configuration not stated)	-7%	96% (active)	97.4% (active)
CCOC(=O)c1cc(Cc2ccccc2)c(=O)n(C)c1-c1ccccc1	2%	86% (active)	50.1%
C/C=C/C(=O)NCC(C(C)C)/[N+]([O-])=N/O (configuration not stated)	97% (active)	97% (active)	91.9% (active)
O=[N+]([O-])c1ccc(N2N=NC(CN3CCOCC3)C2N2CCOCC2)cc1 (configuration not stated)	3%	47%	60.1%
